Source: PubChem BioAssay (National Center for Advancing Translational Sciences (NCATS))
Sampled rows, rich in hits. Any-hit rate of the full collection: about 14%.
HCMV inh: qHTS Assay for inhibitors of the human cytomegalovirus (HCMV). activity change, negative = inhibition, % at 57.5 µM. 410,000 compounds, 4.5% hits. HFF cells, HCMV-luciferase reporter, 72 h; hits give low values; in the data active = activity change below about -60%; inconclusive = no clear call, values can overlap the other calls; inactive = above about -39%
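Two compound doses tested in HFFs infected with HCMV-luciferase, MOI 1 PFU/cell, 72 h at 37C. Lysate luminescence read with OneGlo; data normalized against buffer-only and 10uM Salinomycin inhibitor controls.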
Pf growth 96h: Primary qHTS for delayed death inhibitors of the malarial parasite plastid, 96 hour incubation | Potency, µM (top dose mostly 28.7 µM), actives largely listed as inhibitors | P. falciparum luciferase reporter growth, 96 h | AID 504834, 2011 | 320,000 compounds, 6.9% hits
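Plates of compound plus infected erythrocytes (2% hematocrit, 0.05% parasitemia final) incubate 96 hours, 37 C, 5% CO2. Detection reagent added; reduced luminescence from the parasites' luciferase reporter flags inhibition.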
FBPA Giardia inh: qHTS Assay for Inhibitors of Fructose-1,6-bisphosphate Aldolase from Giardia Lamblia | A8B2U2 | purified Giardia FBPA | Potency, µM (series often up to 59.6 µM), hits mostly inhibitors | 290,000 compounds, 0.71% hits; also: nearly all actives have a fitted effect of over 55% in size
Target sequence (A8B2U2 whole entry, looked up): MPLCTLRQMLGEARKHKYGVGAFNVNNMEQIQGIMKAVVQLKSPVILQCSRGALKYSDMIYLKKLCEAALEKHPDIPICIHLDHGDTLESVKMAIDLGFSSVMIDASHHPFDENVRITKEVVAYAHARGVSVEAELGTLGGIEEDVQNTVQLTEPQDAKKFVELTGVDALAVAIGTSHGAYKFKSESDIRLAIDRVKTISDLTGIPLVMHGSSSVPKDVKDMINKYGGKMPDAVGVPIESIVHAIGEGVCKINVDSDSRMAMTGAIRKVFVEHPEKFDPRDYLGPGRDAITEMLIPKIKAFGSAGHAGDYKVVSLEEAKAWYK
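40 nM FBPA preincubated 10 min at RT with compound (up to 57.5 uM final), then substrate plus GAPDH/TPI/NAD/arsenate coupling and diaphorase/resazurin added. Fluorescence read after 20 min at RT, 525/598 nm.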
Sm TGR block: qHTS Assay for the Inhibitors of Schistosoma Mansoni Peroxiredoxins | purified TGR, DTNB reduction, TNB absorbance 405 nm | Potency, µM (series often up to 114 µM), usual class: inhibitors | 360,000 compounds, 3% hits | AID 485364, 2010; also: nearly all actives have a fitted effect of over 60% in size
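Kinetic colorimetric format: TGR-catalysed, NADPH-driven DTNB reduction monitored via TNB absorbance. Enzyme dispensed at 20 nM; compound exposure 15 min at room temperature before reaction start.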
Pf growth 48h: Primary qHTS for delayed death inhibitors of the malarial parasite plastid, 48 hour incubation; AID 504832, 2011; Potency, µM (top dose mostly 28.7 µM), actives largely listed as inhibitors; 310,000 compounds, 5.9% hits; P. falciparum luciferase growth in erythrocytes, 48 h
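In quantitative HTS format, infected erythrocytes bearing luciferase-reporter parasites were treated for a single generation at 37 C. Luminescence after adding detection reagent served as the growth measure.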
A number is an active result; [ ] = dose if it differs, or a comment. Unless noted, calls follow the shape of the dose curve; as a rule, active = well fitted curve in the direction sought with a large enough effect; inconclusive = small, poorly fitted or top-dose-only effect, or another doubt; inactive = no such curve, though single readings can be large; an effect the other way counts as inactive or inconclusive.

How did CO[C@@H]1/C=C\CC(=O)N[C@@H](C)C(=O)OC[C@@H](OC)[C@H](C)CCCC(=O)OC[C@H]1C do in these assays?
FBPA Giardia inh: inactive[12.9 µM]

How did CCCNC(=O)c1onc(CSc2ccc(Cl)cc2)c1C(=O)NC(C)C do in these assays?
HCMV inh: inactive; Pf growth 96h: 4.65µM; Sm TGR block: inactive; Pf growth 48h: 11.7µM

What do the screens show for `COc1ccc(C(=O)COC(=O)C2CCC(=O)N2)cc1` (centres undefined)?
HCMV inh: inactive; Pf growth 96h: inconclusive; FBPA Giardia inh: inactive; Sm TGR block: inactive; Pf growth 48h: inconclusive

What do the screens show for `CC(C)(C)NCC(O)c1cc(O)cc(O)c1` (centres undefined)?
HCMV inh: inactive; Pf growth 96h: inactive; FBPA Giardia inh: inactive; Sm TGR block: inactive; Pf growth 48h: inactive

Results for COc1cccc(CNc2nc3cc(-c4ccc(C)cc4)sc3c(=O)n2C)c1OC ?
HCMV inh: inactive

Results for C=CCn1c(SCc2cc(=O)n3ccsc3n2)nc2ccccc2c1=O ?
HCMV inh: inactive; Pf growth 96h: inactive; FBPA Giardia inh: inactive; Sm TGR block: inactive; Pf growth 48h: inactive

Results for O=C(c1cccnc1)N1CCN(S(=O)(=O)c2ccc(Cl)cc2)CC1 ?
HCMV inh: inactive; Pf growth 96h: 4.1µM; FBPA Giardia inh: inactive; Sm TGR block: inactive; Pf growth 48h: inactive

How did Cc1ccc2c(c1)C1CN(C)CCC1N2C(=O)c1ccc(Br)o1 (centres undefined) do in these assays?
HCMV inh: inactive; Pf growth 96h: inactive; FBPA Giardia inh: inactive; Sm TGR block: inconclusive

How did CCc1ccc(-c2[nH]nc3nc(-c4cc(OC)ccc4OC)cc(C(=O)O)c23)cc1 do in these assays?
HCMV inh: inactive; Sm TGR block: inactive

Results for COC(=O)C1=C(c2ccc(OC)c(OC)c2)C[C@@H]2CC[C@H]1N2C(=O)NC1Cc2ccccc2C1 ?
HCMV inh: inactive; Pf growth 96h: inconclusive; Sm TGR block: inactive; Pf growth 48h: inconclusive

How did CC1=NN(c2ccccc2)C(=O)/C1=C\c1cc(C)n(-c2ccccc2)c1C do in these assays?
HCMV inh: inconclusive; Pf growth 96h: inactive; FBPA Giardia inh: inactive; Sm TGR block: inactive; Pf growth 48h: inactive

Results for CCOC(=O)c1c(S(=O)(=O)NCc2ccc(C)o2)c(C)n(C)c1C ?
HCMV inh: inactive; Pf growth 96h: inactive; FBPA Giardia inh: inactive; Sm TGR block: inactive; Pf growth 48h: inactive

How did CC(C)(C)OC(=O)[C@H](Cc1ccccc1)NC(=O)c1[nH]cnc1C(=O)Nc1cccc(Cl)c1 do in these assays?
HCMV inh: inactive; Pf growth 96h: inconclusive; FBPA Giardia inh: inconclusive; Sm TGR block: inactive; Pf growth 48h: inconclusive

Results for CCCSC1=NC2(CCN(C(=O)NC3CCCCC3)CC2)N=C1c1ccc(OC)cc1 ?
HCMV inh: inactive; Sm TGR block: inactive

How did O=C(c1ccco1)N1CCN(C(=O)c2cccc3c2C(=O)N(C2CCCCC2)C3)CC1 do in these assays?
HCMV inh: inactive; FBPA Giardia inh: inactive; Sm TGR block: 50µM; Pf growth 48h: inactive

What do the screens show for `COC(=O)[C@]1(CC(C)C)N[C@H](c2ccc(-c3ccc(Cl)c(Cl)c3)cc2)[C@@H]2C(=O)N(C)C(=O)[C@@H]21`?
HCMV inh: inactive; Pf growth 96h: 4.7µM; Sm TGR block: inactive; Pf growth 48h: 7.4µM

Results for Cn1c(O)c(C2=NN(C(=O)CCl)C(c3ccccc3)C2)c(=O)n(C)c1=O (centres undefined) ?
HCMV inh: inactive; Pf growth 96h: inactive; FBPA Giardia inh: inconclusive; Sm TGR block: 13µM; Pf growth 48h: inconclusive

Results for COCCNCC(=O)N1CCCCCC1 ?
HCMV inh: inactive; Pf growth 96h: 11.7µM; FBPA Giardia inh: inactive; Sm TGR block: inactive; Pf growth 48h: inactive

Results for CCCCC(CC)CNC(=O)C(Cc1ccccc1)NS(=O)(=O)c1ccc2c(c1)CCC(=O)N2 (centres undefined) ?
HCMV inh: inconclusive; Pf growth 96h: 11.7µM; FBPA Giardia inh: inactive; Sm TGR block: inactive; Pf growth 48h: inconclusive

What do the screens show for `C[C@H]1CN([C@@H](C)CO)C(=O)CCCn2cc(nn2)CO[C@@H]1CN(C)C(=O)Nc1ccc2c(c1)OCO2`?
HCMV inh: inactive

How did CC(=O)c1ccc(C(=O)N2CCCC(C(=O)c3ccc(Cl)cc3)C2)s1 (centres undefined) do in these assays?
HCMV inh: inactive; Pf growth 96h: inactive; Sm TGR block: inactive; Pf growth 48h: inactive

How did CCCCC[C@@H]1C=C(C(=O)O)[C@H](c2ccc(F)cc2)N1S(=O)(=O)c1ccc(C)cc1 do in these assays?
HCMV inh: inactive

How did COc1ccc([N+](=O)[O-])cc1NC(=O)COC(=O)c1ccccc1C(=O)c1ccccc1 do in these assays?
HCMV inh: inconclusive; Pf growth 96h: inactive; FBPA Giardia inh: inactive; Sm TGR block: inconclusive; Pf growth 48h: inactive

How did Cc1cc(C)c(C)c(C(=O)CSc2nnc(-c3ccc4[nH]c(C)c(C)c4c3)o2)c1C do in these assays?
HCMV inh: inconclusive; Pf growth 96h: inconclusive; FBPA Giardia inh: inactive; Sm TGR block: inactive; Pf growth 48h: 13.1µM

What do the screens show for `CC(C)(C)N(NC(=O)c1ccccc1)C(=O)c1ccc(C(=O)N(NC(=O)c2ccccc2)C(C)(C)C)cc1`?
HCMV inh: -60; Pf growth 96h: inactive; FBPA Giardia inh: inactive; Sm TGR block: inactive; Pf growth 48h: inactive

How did CCOC(=O)C(C(=O)OCC)N(Cc1cc(OC)ccc1OC)C(=O)C1CC(CO[Si](C)(C)C(C)(C)C)=CN1C(=O)OC(C)(C)C (centres undefined) do in these assays?
FBPA Giardia inh: inactive

How did CCC1=Nc2cc(C(=O)N3CCC4(CC3)OCCO4)ccc2Sc2ccccc21 do in these assays?
HCMV inh: inconclusive; Pf growth 96h: inactive; FBPA Giardia inh: inconclusive; Sm TGR block: inactive; Pf growth 48h: inconclusive

What do the screens show for `CC1=C([N+](=O)[O-])C(c2cccc(Br)c2)C2=C(N1)c1ccccc1C2=O` (centres undefined)?
HCMV inh: -89.7; FBPA Giardia inh: inactive; Sm TGR block: inconclusive; Pf growth 48h: 4.65µM

How did Nc1nc(-c2ccc([N+](=O)[O-])cc2)cc(=O)[nH]1 do in these assays?
HCMV inh: inactive

Results for COc1cc(/C=C2\N=C(c3c(-c4ccccc4)noc3C)OC2=O)ccc1OC(C)=O ?
HCMV inh: inactive; Pf growth 96h: inactive; FBPA Giardia inh: inactive; Sm TGR block: inactive; Pf growth 48h: 13µM

How did O=C(c1ccc(Cl)c(S(=O)(=O)N2CCCC2)c1)N1CCN(c2ccc(F)cc2)CC1 do in these assays?
HCMV inh: -87; Pf growth 96h: inconclusive; FBPA Giardia inh: inactive; Sm TGR block: inactive; Pf growth 48h: inconclusive

Results for CC(C)c1ccc(NC(=O)CCCN2C(=S)NC(C)(C)CC2C)cc1 (centres undefined) ?
HCMV inh: -86; Pf growth 96h: inactive; FBPA Giardia inh: inactive; Sm TGR block: inactive; Pf growth 48h: inconclusive
